Among all 2,100 compounds or so, about 1,100 (52%) were called active. Roughly 29% stayed inconclusive and do not appear here. Calls come from the whole dose curve; as a rule, active = well fitted inhibition curve with a large enough effect; inconclusive = small, poorly fitted or top-dose-only effect; inactive = no such curve, though single readings can be large or run the other way. The set was probably picked from earlier hits. The list shows a part of the results.
Each compound was assayed against DNA dC->dU-editing enzyme APOBEC-3F (Homo sapiens) (UniProt Q8IUX4) (assay: qHTS for inhibitors of Vif-A3F interactions: Cherry picks counterscreen). Conditions: HeLa A3F-eYFP/Vif cells, eYFP fluorescence, 24 h; series mostly up to 46.1 µM.
Sequence of DNA dC->dU-editing enzyme APOBEC-3F (Homo sapiens) (Q8IUX4 whole entry, looked up): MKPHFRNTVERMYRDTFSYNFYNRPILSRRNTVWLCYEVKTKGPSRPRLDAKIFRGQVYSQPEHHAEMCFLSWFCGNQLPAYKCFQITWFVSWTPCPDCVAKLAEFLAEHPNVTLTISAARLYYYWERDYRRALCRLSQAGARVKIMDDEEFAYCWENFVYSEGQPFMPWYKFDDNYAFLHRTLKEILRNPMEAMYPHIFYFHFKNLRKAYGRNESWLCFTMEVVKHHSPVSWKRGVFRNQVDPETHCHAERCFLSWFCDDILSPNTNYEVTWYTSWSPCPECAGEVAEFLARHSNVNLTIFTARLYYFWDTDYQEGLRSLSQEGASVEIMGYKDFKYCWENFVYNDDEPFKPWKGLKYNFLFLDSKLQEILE
Outline: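 Rescue of Vif-driven A3F-eYFP degradation read as cellular eYFP fluorescence after 24 h compound exposure (several concentrations) in stable HeLa cells; MG132 (2 mM stock) as positive control.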
`COc1cc(C2c3cc4c(cc3C(OC3OC5COC(c6cccs6)OC5C(O)C3O)C3COC(=O)C23)OCO4)cc(OC)c1O` (stereo not drawn) was tested, and the Potency was 11.2 µM (active).
With `Cc1cccc2[nH]cc(/C=C3/C=Nc4ccccc43)c12` the Potency was 20.6 µM (active).
In the case of `COc1cc2nc(/C=C/c3ccc(N(C)C)cc3)sc2cc1SC`, the Potency is reported as 11.6 µM (active).
With `O=C(N/N=C/c1c(O)n(-c2ccc(Cl)cn2)c(=O)c2ccccc12)c1ccncc1` the Potency was “inactive”.
`Cc1ccsc1/C=N\NC(=O)c1n[nH]c2c1CCC2` was tested, and the Potency was 3.96 µM (active).
For `Fc1ccc2nc3[nH]c4ccccc4c3nc2c1`, the Potency was 0.886 µM (active).
For `CCSc1nc2ccccc2n1C(=O)/C=C/c1ccc(OC)c(OC)c1`, the Potency was 4.98 µM (active).
In the case of `Cc1cc(C(=O)N/N=C/c2ccc(C)o2)c2ccccc2n1`, the Potency is reported as 2.23 µM (active).
`O=C(Oc1ccc(Cl)c2cccnc12)c1ccco1` was tested, and the Potency was “inactive”.
With `Cc1ccc2oc(/N=C(\N)NC(=O)C(C)(C)C)nc2c1` the Potency was “inactive”.
With `O=C1NC(=Nc2ccccc2Cl)S/C1=C\c1cc([N+](=O)[O-])ccc1O` the Potency was “inactive”.
With `CCOC(=O)Cn1c(=O)c(-c2cc(Br)ccc2N)nc2ccccc21` the Potency was 11.6 µM (active).
`CC(=O)c1cccc(-c2ccnc3c2CC(C(=O)NCC2CC2)O3)c1` (stereo not drawn) was tested, and the Potency was 14 µM (active).
For `COc1cc(/C=C2\SC(=S)N(NC(=O)c3ccccc3OC)C2=O)ccc1O`, the Potency was “inactive”.
`COc1cc(/C=C2/SC(=Nc3ccc(O)cc3)NC2=O)ccc1O` was tested, and the Potency was 13 µM (active).
With `Cc1cccc2c(=O)n3c(cc12)-c1[nH]c2ccccc2c1CC3` the Potency was 16.4 µM (active).
`Cc1ccc(-c2cc(C(=O)N/N=C/c3c[nH]c4ccccc34)[nH]n2)cc1` was tested, and the Potency was 3.53 µM (active).
With `COc1ccc(C(=O)c2sc3nc(-c4ccc(C)cc4)cc(C(F)(F)F)c3c2N)cc1` the Potency was 5.17 µM (active).
With `CC(/C=C/c1ccc(N(C)C)cc1)=N\N=C(/N)SC1CC(=O)N(c2ccc(C(=O)O)cc2)C1=O` (stereo not drawn) the Potency was “inactive”.
In the case of `COc1ccc2oc(=N)c(C(=O)Nc3ccc(F)cc3)cc2c1`, the Potency is reported as 7.31 µM (active).
In the case of `O=C(O)c1ccc(N/N=C/C(Br)=C/c2ccccc2)cc1`, the Potency is reported as “inactive”.
With `CC(CC(=O)Nc1ccc2c(c1)c(=O)n(C)n2-c1ccccc1)c1ccccc1` (stereo not drawn) the Potency was 2.23 µM (active).
`Cc1noc(C)c1COc1cccc(C(=O)OCC(=O)N2CC(=O)Nc3ccccc32)c1` was tested, and the Potency was 6.27 µM (active).
With `COc1cc(OC)c(/C=C2\SC(=O)N(CC(=O)Nc3ccccc3F)C2=O)c(OC)c1` the Potency was 12.5 µM (active).
With `COc1cc(CNCCSc2nnnn2C)ccc1OCc1c(F)cccc1Cl` the Potency was “inactive”.
In the case of `O=C(O)CSc1cc(NS(=O)(=O)c2cccc([N+](=O)[O-])c2)c2ccccc2c1O`, the Potency is reported as “inactive”.
`CCOC(=O)c1c(-c2ccc(C)cc2)csc1NC(=O)/C(C#N)=C/c1ccc(O)c(OC)c1` was tested, and the Potency was “inactive”.
With `C/C(=N/Nc1ccc([N+](=O)[O-])cc1)c1c[nH]c2ccccc12` the Potency was “inactive”.
With `Cc1noc(C)c1CSc1nc2ccccc2c(=O)n1-c1ccccc1` the Potency was 3.53 µM (active).
`Clc1ccc(/C=N/NC2=Nc3cccc4cccc2c34)cc1` was tested, and the Potency was 18.4 µM (active).
In the case of `COc1ccc(C(=O)N/N=C/c2cc(Br)ccc2O)cc1OC`, the Potency is reported as “inactive”.
`COc1cccc(C(=O)c2sc3nc(-c4ccccc4)cc(C(F)(F)F)c3c2N)c1` was tested, and the Potency was 2.06 µM (active).
`Cc1cc(C)cc(NC(=S)NC(=O)C2CC2)c1` was tested, and the Potency was “inactive”.
`COc1ccc(C(=O)c2ccc(OC)c(OC)c2OC)cc1` was tested, and the Potency was 6.27 µM (active).
For `c1cncc(-c2nc(NCc3cccs3)c3ccccc3n2)c1`, the Potency was “inactive”.
For `CN(C)C(=O)c1cccc(-c2cnc3c(NC=O)cc(-c4ccccc4F)cn23)c1`, the Potency was “inactive”.
`O=C(NC1CCCCC1)c1cccc2c1C(=O)c1ccc(N3CCC(Cc4ccccc4)CC3)cc1S2(=O)=O` was tested, and the Potency was 15.8 µM (active).
`O=C(OCCC12CC3CC(CC(C3)C1)C2)c1ccc(NCc2cc(O)ccc2O)cc1` was tested, and the Potency was 15.8 µM (active).
`Oc1ccc(/C=N\Nc2nncc(-c3ccccc3)n2)cc1` was tested, and the Potency was 19.8 µM (active).
In the case of `CCCN1CCC(=NNc2ccc(S(=O)(=O)N3CCOCC3)cc2[N+](=O)[O-])CC1`, the Potency is reported as 3.96 µM (active).
`CCOC(=O)N1CCc2c(sc3c2C(=O)NC(c2ccc(N(C)C)cc2)N3)C1` (stereo not drawn) was tested, and the Potency was 9.2 µM (active).
`Cc1sc2ncn(CC(=O)NCc3ccccc3)c(=O)c2c1C` was tested, and the Potency was “inactive”.
In the case of `COc1ccc(CN(C(C)=O)c2cccc(C)c2C)cc1`, the Potency is reported as 15.8 µM (active).
`Cn1cc(/C=C2\SC(=O)N(c3ccccc3)C2=O)c2ccccc21` was tested, and the Potency was 16.4 µM (active).
`Cc1cc(C(F)(F)F)c(C#N)c(SCC(=O)Nc2nc3ccccc3s2)n1` was tested, and the Potency was 16.4 µM (active).
For `COc1ccccc1CCC(=O)Nc1ccc2c(c1)c(=O)n(C)n2-c1cccs1`, the Potency was 3.14 µM (active).
For `O=C(NC(=S)Nc1ccc(N2CCCCC2)c(Cl)c1)c1ccc2c(c1)OCCO2`, the Potency was “inactive”.
In the case of `COC(=O)COc1cccc2c(=O)n(CC(=O)NCc3ccccc3)ccc12`, the Potency is reported as 4.44 µM (active).
For `NC(=O)C1CCN(c2nc3ccccc3nc2NS(=O)(=O)c2ccc(Br)cc2)CC1`, the Potency was 16.4 µM (active).
In the case of `O=C1Nc2ccc(Br)cc2C12NNc1ccccc1O2` (stereo not drawn), the Potency is reported as 14 µM (active).
In the case of `CN1C(=O)/C(=C/c2ccccc2OCc2ccc(F)cc2)N(C)C1=S`, the Potency is reported as “inactive”.
For `CC(=O)c1ccc2cccc3c2c1N=CN3C`, the Potency was 12.5 µM (active).
For `COc1ccc(C)c(Cn2c(-c3nonc3N)nc3ccccc32)c1`, the Potency was 1.58 µM (active).
In the case of `O=C(NCc1ccco1)C1Cc2c(-c3cccc(F)c3)ccnc2O1` (stereo not drawn), the Potency is reported as 2.8 µM (active).
`CCOC(=O)c1c(Nc2ccc(Cl)cc2)sc(/C=C2\C=Nc3ccccc32)c1O` was tested, and the Potency was 14.6 µM (active).
In the case of `NC(=O)c1ccccc1NC(=S)NC(=O)CCc1ccccc1`, the Potency is reported as 9.94 µM (active).
For `Cc1ccc(NC(=O)CSc2n[nH]c(-c3ccccn3)n2)cc1`, the Potency was “inactive”.
In the case of `Cc1ccc(C(=O)NC2c3ccccc3-c3ccccc32)cc1`, the Potency is reported as 3.96 µM (active).
With `O=C(Nc1nc(NC(=O)c2ccco2)n(-c2ccccc2)n1)c1ccccc1` the Potency was “inactive”.
`Cc1nnc(N2C(=O)c3cccc4c([N+](=O)[O-])ccc(c34)C2=O)s1` was tested, and the Potency was 20.6 µM (active).
For `Cc1c(C(=O)C(=O)N2CC=C(c3ccccc3)CC2)c2ccccc2n1C`, the Potency was 2.5 µM (active).
`S=C(NC1CCCCC1)N(CCc1ccccc1)CCc1ccccc1` was tested, and the Potency was “inactive”.
With `COc1ccc(NC(=O)CN2C(=O)C3(SCC(=O)N3c3ccccc3)c3ccccc32)cc1Cl` (stereo not drawn) the Potency was “inactive”.
With `O=C(Nc1ncc(Cc2ccc(SC(F)F)cc2)s1)c1ccccc1` the Potency was 2.23 µM (active).
In the case of `Cn1cccc1/C=C1\SC(=Nc2ccccc2)NC1=O`, the Potency is reported as 5.59 µM (active).
With `C=CCNC(=S)N/N=C/c1ccc(C)cc1C` the Potency was “inactive”.
For `Cc1ccc(O)c(Nc2c3ccccc3nc3ccccc23)c1`, the Potency was “inactive”.
`COc1cc(N2CCCC2)c(OC)cc1/C=C(/C#N)c1ccc(F)cc1` was tested, and the Potency was 9.2 µM (active).
For `COc1cc2c(cc1OC)CN(C(=O)/C=C/c1cccs1)CC2`, the Potency was 2.8 µM (active).
`CCN1C(=O)/C(=C/c2ccc(N3CCCC3)cc2)NC1=S` was tested, and the Potency was 20.6 µM (active).
With `CN(NC(=O)c1ccccc1)c1nc2ccccc2nc1C(F)(F)F` the Potency was 3.96 µM (active).
In the case of `Cc1ccc2nc(/C(C#N)=C/c3ccc(-c4cccc(Cl)c4)o3)[nH]c2c1`, the Potency is reported as 8.2 µM (active).
For `Cc1ccccc1-n1c(/C=C/c2c(C)n(C)c3ccccc23)nc2ccccc2c1=O`, the Potency was 18.4 µM (active).
`COc1cc(N2CCCC2)c(OC)cc1/C=C1/NC(=S)NC1=O` was tested, and the Potency was 1.58 µM (active).
With `O=C(/C=C/c1cccs1)NCc1ccc2c(c1)OCO2` the Potency was “inactive”.
With `Cc1ccc(/C=N/NC(=O)c2cc(C)oc2C)cc1` the Potency was 7.04 µM (active).
For `Cc1ccc(C(=O)NN(C)c2nc3ccccc3nc2C(F)(F)F)cc1`, the Potency was 2.8 µM (active).
In the case of `Cc1ccc2ccc3cc(C(=O)Nc4ccc(C)c(F)c4)nc3c2[nH]1`, the Potency is reported as 18.4 µM (active).
With `COc1cc2c(cc1OC)C(C)N(C(=O)c1cc(C)on1)CC2` (stereo not drawn) the Potency was 0.994 µM (active).
In the case of `Cc1c(C(=O)C(=O)N2CCCc3ccccc32)c2ccccc2n1C`, the Potency is reported as 8.86 µM (active).
For `COc1ccc(NC(=O)C2(C)Cc3c(-c4cccc(C(N)=O)c4)ccnc3O2)cc1` (stereo not drawn), the Potency was 6.27 µM (active).
In the case of `COc1cc2c(c(OC)c1OC)-c1ccc(N(C)CC(OC)OC)c(=O)cc1[C@@H](NC(C)=O)CC2`, the Potency is reported as 1.12 µM (active).
In the case of `CN1/C(=C\C=C2/SC(=S)NC2=O)C(C)(C)c2ccccc21`, the Potency is reported as 3.96 µM (active).
With `Cc1cc(/C=C2\SC(=S)N(C)C2=O)c(C)n1-c1ccc(O)cc1` the Potency was 18.4 µM (active).
With `COc1ccc(-n2c(O)c(/C=N/NS(=O)(=O)c3ccc(C)c([N+](=O)[O-])c3)c3ccccc3c2=O)cc1OC` the Potency was 6.51 µM (active).
With `C/C(CCc1ccc2c(c1)OCO2)=N\NC(=S)NC(C)C` the Potency was “inactive”.
In the case of `CCCCN1C(=O)C2Cc3c([nH]c4ccccc34)CN2C1=S` (stereo not drawn), the Potency is reported as 15.8 µM (active).
In the case of `N#Cc1c(Nc2ccccc2)[n+]([O-])c2ccc(Cl)cc2[n+]1[O-]`, the Potency is reported as “inactive”.
`COc1ccc(OC)c(Nc2nc(-c3ccncc3)nc3ccccc23)c1` was tested, and the Potency was “inactive”.
In the case of `COc1ccc(-n2nc3c(N4CCCC(C(=O)NCCc5ccccc5C)C4)nnc(C)c3c2C)cc1` (stereo not drawn), the Potency is reported as 25.9 µM (active).
With `CCN(CC)c1ccc(/C=C/c2cccc[n+]2C)c(OC)c1` the Potency was 15.8 µM (active).
In the case of `CCOC(=O)CSc1nc2c(c(=O)[nH]1)C(C)(CC)Cc1ccccc1-2` (stereo not drawn), the Potency is reported as 5.8 µM (active).
With `C/C(=N\NC(=S)NCc1ccccc1)c1cccs1` the Potency was “inactive”.
With `C(=C\c1c[nH]c2ccccc12)/c1nccc2ccccc12` the Potency was 18.4 µM (active).
For `CC(C)N1CCc2c(sc(NC(=O)c3ccc(S(=O)(=O)N4CCOCC4)cc3)c2C#N)C1`, the Potency was 20.6 µM (active).
With `CCOC(=O)Cc1ccc(Nc2nc3cc(-c4sccc4C)sc3c(=O)n2C)cc1` the Potency was 3.96 µM (active).
`COc1ccc2nc3ccccc3nc2c1NC(=O)c1ccc(Br)cc1` was tested, and the Potency was 16.4 µM (active).
`N#Cc1c(-c2ccc(F)cc2)c(-c2ccc(F)cc2)nn(CCO)c1=O` was tested, and the Potency was 4.44 µM (active).

Reference: PubChem BioAssay AID651815 (National Center for Advancing Translational Sciences (NCATS), 2012)
Note: nearly all actives have a fitted effect of over 65% in size.
Potency is the fitted concentration of half-maximal effect.
